Among the data in PubChem BioAssay AID624141 (Broad Institute, 2012) are outcome values, retold here.

About 260 (1.5%) of roughly 17,000 compounds were called active. This is one part of a sample in which actives are shown more often than they occur.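 How the source made its calls: active means spot fluorescence over background with P-value below 7% in all four replicate spots, showing protein binding; inactive means the rest.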

The experiment deals with Myc proto-oncogene protein (Homo sapiens) (UniProt P01106). The experiment can be described thus: small molecules binding His-tagged c-Myc – biochemical, small molecule microarray, anti-His fluorescence, primary screen (AID 624141).
Chain of Myc proto-oncogene protein (Homo sapiens) (P01106 whole entry, looked up): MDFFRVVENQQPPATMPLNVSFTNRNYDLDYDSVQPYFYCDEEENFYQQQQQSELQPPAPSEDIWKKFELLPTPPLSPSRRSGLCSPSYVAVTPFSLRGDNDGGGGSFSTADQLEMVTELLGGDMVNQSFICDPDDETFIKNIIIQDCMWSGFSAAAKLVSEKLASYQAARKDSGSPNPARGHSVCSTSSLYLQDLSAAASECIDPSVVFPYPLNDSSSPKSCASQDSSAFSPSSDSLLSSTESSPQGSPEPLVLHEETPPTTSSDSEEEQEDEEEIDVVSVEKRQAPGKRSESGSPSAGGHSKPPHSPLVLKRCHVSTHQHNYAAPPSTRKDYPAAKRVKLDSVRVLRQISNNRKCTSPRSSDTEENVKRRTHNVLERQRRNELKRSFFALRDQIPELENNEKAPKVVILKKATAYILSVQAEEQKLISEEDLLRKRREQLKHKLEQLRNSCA
Turning to `C[C@H]1CCCCO[C@H](CN(C)C(=O)CCC(F)(F)F)[C@@H](C)CN([C@@H](C)CO)C(=O)c2cc(NC(=O)Nc3ccc4c(c3)OCO4)ccc2O1`, the outcome was inactive.

Regarding `C[C@@H]1CCCCO[C@H](CN(C)C(=O)CCC(F)(F)F)[C@@H](C)CN([C@@H](C)CO)C(=O)c2cc(NC(=O)c3ccncc3)ccc2O1`, the compound was called inactive.

In the case of `CN(C)c1nc(N)nc(CSc2ccccn2)n1`, the result was inactive.

Regarding `C[C@@H]1CN([C@@H](C)CO)C(=O)Cc2cc(NC(=O)CCN3CCOCC3)ccc2O[C@H]1CN(C)S(=O)(=O)c1ccccc1`, the compound was called inactive.

Take `CNC[C@@H]1OCCCC[C@H](C)Oc2ccc(NC(=O)Nc3ccccc3)cc2C(=O)N([C@H](C)CO)C[C@H]1C`: the compound was classed as inactive.

With `COc1ccccc1NC(=O)c1ccc(OCC(=O)Nc2ccccc2F)cc1`, the compound was called inactive.

Turning to `Cc1cc2c(=O)n(C)c(SCC(=O)c3cc4ccccc4o3)nc2s1`, the call was inactive.

On to `Cc1cc(C(=O)Nc2cccc3c2O[C@@H](CN(C)Cc2ccc4c(c2)OCO4)[C@@H](C)CN([C@@H](C)CO)C3=O)n(C)n1`, for which the call was inactive.

Take `COc1ccc(C#Cc2ccc3c(c2)[C@]2(C(=O)N3)[C@H](C(=O)N3CCCCCCC3)[C@H]3C(=O)O[C@H](c4ccccc4)[C@H](c4ccccc4)N3[C@@H]2c2ccc(O)cc2)cc1`: the compound was called inactive.

Take `O=[N+]([O-])c1ccc(NCCNS(=O)(=O)c2ccc(Br)cc2)c(C(F)(F)F)c1`: the compound was classed as inactive.

In the case of `C[C@@H]1CN([C@H](C)CO)C(=O)CCCn2cc(nn2)CO[C@@H]1CN(C)C(=O)Nc1ccc(-c2cccs2)cc1`, the call was inactive.

In the case of `CC(C)NC(=O)N(C)C[C@@H]1OCCCC[C@@H](C)Oc2ccc(NC(=O)Nc3ccccc3)cc2C(=O)N([C@H](C)CO)C[C@@H]1C`, the compound was called inactive.

`COc1ccc(S(=O)(=O)N(C)C[C@H]2Oc3c(NC(=O)C4CCOCC4)cccc3C(=O)N([C@@H](C)CO)C[C@@H]2C)cc1`: the call was inactive.

For `OC[C@@]1(O)CO[C@H](OC[C@H]2O[C@@H](OC(CCCCc3ccc(O)cc3)CCc3ccc(O)cc3)[C@H](O[C@H]3OC[C@](O)(CO)[C@H]3O)[C@@H](O)[C@@H]2O)[C@@H]1O` (some centres undefined), the result was inactive.

Take `C[C@H]1CN([C@@H](C)CO)C(=O)c2cccc(NC(=O)c3cnccn3)c2O[C@H]1CN(C)C(=O)Nc1ccccc1`: the outcome was inactive.

Regarding `C[C@H](CO)N1C[C@H](C)[C@H](CN(C)CC2CC2)Oc2ccc(NC(=O)c3ccncc3)cc2C1=O`, the compound was classed as inactive.

Turning to `Cc1c(NC(=O)/C(C#N)=C/c2ccccc2Cl)c(=O)n(-c2ccccc2)n1C`, the call was inactive.

Take `C[C@@H]1CN([C@H](C)CO)C(=O)Cc2cc(NC(=O)CCN3CCOCC3)ccc2O[C@H]1CN(C)C`: the result was inactive.

Consider `C[C@@H]1CN([C@@H](C)CO)C(=O)c2cc(NC(=O)C3CC3)ccc2O[C@H]1CN(C)C`, for which the outcome was inactive.

For the compound `COc1cc(O[C@@H]2O[C@H](CO[C@H]3OC[C@](O)(COC(=O)c4ccc(O)c(OC)c4)[C@H]3O)[C@@H](O)[C@H](O)[C@H]2O)ccc1O`, the result was inactive.

For the compound `Nc1nnc(SCC(=O)Nc2ccc(Cl)cc2O)s1`, the result was inactive.

On to `C[C@H]1CN([C@@H](C)CO)C(=O)c2cccc(NC(=O)Nc3ccc(C(F)(F)F)cc3)c2O[C@H]1CN(C)C(=O)NC1CCCCC1`, for which the compound was called active.

For `CC1=CCC(C(C)(C)O[C@@H]2O[C@H](COC(=O)c3cc(O)c(O)c(O)c3)[C@@H](O)[C@H](O)[C@H]2O)CC1` (some centres undefined), the compound was classed as inactive.

Take `CNC[C@@H]1Oc2ccc(NC(=O)CCC(F)(F)F)cc2C(=O)N([C@@H](C)CO)C[C@@H]1C`: the result was inactive.

For the compound `O=C(CCCCCCC(=O)NOCc1ccccc1)NO`, the call was inactive.

Turning to `COc1ccc(C#Cc2ccc3c(c2)[C@]2(C(=O)N3)[C@H](C(=O)N3CCc4cc(OC)c(OC)cc4C3)[C@H]3C(=O)O[C@H](c4ccccc4)[C@H](c4ccccc4)N3[C@@H]2c2ccc(O)cc2)cc1`, the call was inactive.

In the case of `C[C@@H]1CCCCO[C@H](CN(C)C(=O)C2CCCCC2)[C@@H](C)CN([C@@H](C)CO)C(=O)c2cc(NC(=O)Nc3ccccc3)ccc2O1`, the compound was classed as active.

On to `Cc1cc(OCC(=O)Nc2ccccc2C(N)=O)cc(C)c1Br`, for which the compound was called inactive.

As for `Cc1noc(C)c1NC(=O)Nc1cccc2c1O[C@@H](CN(C)Cc1ccc3c(c1)OCO3)[C@@H](C)CN([C@@H](C)CO)C2=O`, the compound was called inactive.

For the compound `C[C@H]1CN([C@@H](C)CO)C(=O)Cc2cc(NC(=O)Nc3ccccc3)ccc2O[C@H]1CN(C)Cc1ccncc1`, the compound was classed as inactive.

As to `C[C@@H]1CN([C@@H](C)CO)C(=O)Cc2cc(NC(=O)Cc3cn(C)c4ccccc34)ccc2O[C@H]1CN(C)C(=O)NC1CCCCC1`, the call was inactive.

In the case of `C[C@@H]1CN([C@@H](C)CO)C(=O)c2cc(NC(=O)C3CCCCC3)ccc2O[C@@H]1CN(C)S(=O)(=O)c1ccc(F)cc1`, the compound was classed as inactive.

Take `C[C@@H]1CN([C@H](C)CO)C(=O)c2cc(NS(=O)(=O)c3ccccc3)ccc2O[C@@H](C)CCCCO[C@@H]1CN(C)C(=O)CCC(F)(F)F`: the result was inactive.

Consider `Cn1c(OCc2cccnc2)nc2c1c(=O)n(Cc1ccc(Cl)c(Cl)c1)c(=O)n2C`, for which the compound was classed as inactive.

Regarding `C=C1C[C@@]23CC[C@@H]4[C@](C)(CO)CCC[C@@]4(C)[C@@H]2CC[C@@H]1C3`, the compound was called inactive.

Regarding `C[C@@H]1CN([C@H](C)CO)C(=O)c2cccc(NS(=O)(=O)c3cccs3)c2O[C@@H]1CN(C)C(=O)Nc1cccc2ccccc12`, the compound was called inactive.

With `COC(=O)C1=CO[C@@H](O[C@@H]2O[C@H](CO)[C@@H](O)[C@H](O)[C@H]2O)[C@@H]2[C@@H](C)[C@@H](OC(=O)C3=CO[C@@H](O[C@@H]4O[C@H](CO)[C@@H](O)[C@H](O)[C@H]4O)[C@@H]4[C@@H](C)[C@@H](OC(C)=O)C[C@H]34)C[C@H]12`, the compound was classed as inactive.

In the case of `C[C@@H]1CN([C@H](C)CO)C(=O)c2cc(NS(=O)(=O)c3cn(C)cn3)ccc2O[C@@H](C)CCCCO[C@H]1CN(C)C`, the compound was called inactive.

As to `COC(=O)Cc1csc(Nc2c(C)n(C)n(-c3ccccc3)c2=O)n1`, the call was inactive.

With `C[C@@H]1CCCCO[C@@H](CN(C)Cc2ccc(C(=O)O)cc2)[C@H](C)CN([C@H](C)CO)C(=O)c2cc(NC(=O)Nc3ccc(F)cc3)ccc2O1`, the compound was called inactive.

For `C[C@@H]1CCCCO[C@@H](CN(C)C(=O)CCC(F)(F)F)[C@@H](C)CN([C@H](C)CO)C(=O)c2cc(NC(=O)CCC(F)(F)F)ccc2O1`, the compound was classed as inactive.

`C[C@@H]1CCCCO[C@@H](CN(C)C(=O)Nc2ccccc2)[C@@H](C)CN([C@@H](C)CO)C(=O)c2cc(N(C)C)ccc2O1`: the call was inactive.

On to `CC(=O)Nc1sccc1C(=O)NCc1ccco1`, for which the result was inactive.

As to `CC(C)NC(=O)N(C)C[C@H]1Oc2ccc(NC(=O)CCC(F)(F)F)cc2CC(=O)N([C@@H](C)CO)C[C@@H]1C`, the compound was classed as inactive.

In the case of `O=C(Nc1cccc(CCc2ccccn2)c1)c1ccc(Cl)cc1`, the outcome was inactive.

Regarding `CCCCc1nn(-c2ccccc2C(F)(F)F)c(=O)n1Cc1ccc(-c2ccccc2S(=O)(=O)NC(=O)c2sccc2C)cc1`, the outcome was active.

On to `C[C@@H]1CN([C@H](C)CO)C(=O)c2cccc(NS(C)(=O)=O)c2O[C@@H]1CN(C)C(=O)Nc1cccc2ccccc12`, for which the compound was classed as inactive.

On to `Cc1nnc(SCc2cc(=O)[nH]c(N3CCN(Cc4ccccc4)CC3)n2)s1`, for which the compound was called inactive.

Regarding `CCn1c2ccccc2c2nnc(SCC(=O)O)nc21`, the compound was called inactive.

As to `COc1ccc(C[C@H]2COC(=O)[C@@H]2Cc2ccc(O[C@@H]3O[C@H](CO)[C@@H](O)[C@H](O)[C@H]3O)c(OC)c2)cc1OC`, the compound was called inactive.

On to `CN(C)c1nc(SCCO)nc(N(C)C)n1`, for which the compound was called inactive.

Take `C[C@@H]1CN([C@H](C)CO)C(=O)c2cc(NC(=O)Nc3ccc4c(c3)OCO4)ccc2O[C@@H]1CN(C)Cc1ccc(C(F)(F)F)cc1`: the compound was classed as inactive.

Take `Cc1noc(C)c1S(=O)(=O)N(C)C[C@H]1Oc2c(NC(=O)c3cnccn3)cccc2C(=O)N([C@H](C)CO)C[C@H]1C`: the outcome was active.

Take `CC(C)NC(=O)N(C)C[C@@H]1OCCCC[C@H](C)Oc2ccc(NC(=O)Nc3ccccc3)cc2C(=O)N([C@H](C)CO)C[C@@H]1C`: the result was inactive.

Take `C[C@@H]1CN([C@@H](C)CO)C(=O)c2cc(NC(=O)CCCN(C)C)ccc2O[C@@H](C)CCCCO[C@H]1CN(C)Cc1ccc2c(c1)OCO2`: the outcome was inactive.

Take `O=C1C(=O)N(CCn2c3ccccc3c3nc4ccccc4nc32)c2ccccc21`: the compound was classed as inactive.

`C[C@H]1CN([C@@H](C)CO)C(=O)CCCn2cc(nn2)CO[C@@H]1CN(C)S(=O)(=O)c1cccs1`: the compound was called inactive.

Turning to `Cc1nn(-c2ccccc2)c(CC(C)(C)C(=O)O)c1C(=O)O`, the compound was called inactive.

For the compound `C[C@@H]1CN([C@H](C)CO)C(=O)Cc2cc(NS(=O)(=O)c3cccs3)ccc2O[C@@H]1CN(C)C(=O)Nc1ccc(F)cc1`, the call was inactive.

For the compound `C[C@@H]1CN([C@H](C)CO)C(=O)Cc2cc(NC(=O)C3CC3)ccc2O[C@H]1CN(C)Cc1ccc(Cl)c(Cl)c1`, the outcome was active.

Consider `C[C@@H]1CCCCO[C@@H](CN(C)C(=O)Cc2ccccc2)[C@H](C)CN([C@@H](C)CO)C(=O)c2cc(NC(=O)Nc3ccc(F)cc3)ccc2O1`, for which the compound was called active.

`C[C@@H]1CN([C@@H](C)CO)C(=O)c2cccc(NC(=O)Nc3ccc(F)cc3)c2O[C@@H]1CN(C)Cc1ccc(C(=O)O)cc1`: the outcome was inactive.

As for `C[C@@H]1CN([C@@H](C)CO)C(=O)c2cc(NS(C)(=O)=O)ccc2O[C@@H](C)CCCCO[C@@H]1CN(C)C(=O)c1ccccc1`, the compound was classed as inactive.

In the case of `Cc1nc(SCC(=O)O)[nH]c(=O)c1Oc1ccccc1`, the outcome was inactive.

As to `O=C(NCC1CCCO1)c1ccc(NC(=O)c2cc(-n3cnnc3)ccc2Cl)cc1` (centres undefined), the compound was called inactive.

Consider `O=c1c2ccccc2[nH]c(=S)n1CCN1CCC(=C(c2ccc(F)cc2)c2ccc(F)cc2)CC1`, for which the compound was classed as active.

For `COc1cc(/C=C/C(=O)O[C@@H]2O[C@H](CO[C@@H]3O[C@H](CO)[C@@H](O)[C@H](O)[C@H]3O)[C@@H](O)[C@H](O)[C@H]2OC(=O)/C=C/c2cc(OC)c(O)c(OC)c2)cc(OC)c1O`, the compound was called inactive.

`C[C@@H]1CN([C@H](C)CO)C(=O)c2cc(N(C)C)ccc2O[C@@H]1CN(C)S(=O)(=O)c1cn(C)cn1`: the compound was called inactive.

Turning to `CN(C)c1ccc(NC(=O)CSc2nc3c(c(C(F)(F)F)c2C#N)CCCCCC3)cc1`, the compound was classed as inactive.
